Assay results taken from patent US20150152398, “Endoribonuclease and Methods of Use Thereof” (The Regents of the University of California, published 2015).

Molecular target: T1, TtCas6A R129A (Thermus thermophilus HB8, R129A)
T1 chain: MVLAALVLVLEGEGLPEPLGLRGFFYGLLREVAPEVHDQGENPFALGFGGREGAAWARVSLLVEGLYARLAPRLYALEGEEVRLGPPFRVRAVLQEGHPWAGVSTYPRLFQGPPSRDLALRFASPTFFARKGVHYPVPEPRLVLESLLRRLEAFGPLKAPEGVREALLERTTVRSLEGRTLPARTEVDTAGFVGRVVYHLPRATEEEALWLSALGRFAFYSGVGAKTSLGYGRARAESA
Assay: EMSA; Kd in FIG. 24D only
Settings: chain copies: 2 inferred; label: 5'-32P (EMSA); hairpin; ssRNA
Description: FIG. 22 illustrates that TtCas6A and TtCas6B both cleave repeats R1 and R3 and retain their cleaved products. (A) Sequences and predicted secondary structures of T. thermophilus CRISPR repeats. Sites of cleavage are indicated with blue arrows. TtCas6e (TTHB192) cleaves repeat R2, while TtCas6A (TTHA0078) and TtCas6B (TTHB231) both cleave repeats R1 and R3. (B) Cleavage product binding affinities of TtCas6A and TtCas6B enzymes. Maltose binding protein (MBP)-fused TtCas6A or TtCas6B were bound to in 5′-radiolabelled, vitro transcribed R1 and R3 RNAs. Bound and unbound fractions were resolved by electrophoresis on a native polyacrylamide gel and visualized by phosphorimaging. The data for these and all subsequent binding assays were fit with standard binding isotherms (solid line). Error bars on each data point denote standard error of the mean (SEM) from three independent experiments. (C) Experiments to confirm single turnover. RNA cleavage assays were carried out at indicated protein:RNA ratios. RNA cleavage was monitored using denaturing polyacrylamide gel electrophoresis. The data from these and all subsequent endoribonuclease activity assays were fit with single exponential curves to yield first-order rate constants. (Top to bottom: FIG. 22A, SEQ ID NOs: 1, 2, 55).
To test the importance of the stem sequence for substrate RNA recognition by TtCas6A, a series of EMSAs was performed using R1 repeat-derived RNAs that carried single base pair substitutions (C-G→A-U). All mutant RNAs contained the complete 5′ segment and additional two nucleotides downstream of the cleavage site. Compared to the wild-type RNA, substitution of any of the four C-G base pairs in the stem led to about five-fold decrease in affinity (FIG. 24C). This is consistent with the observation that the lower three C-G base pairs are specifically read out by Arg129. The binding defect observed upon mutation of the closing (uppermost) base pair could be due to loss of stability of the stem-loop structure, which is determined by the closing base-pair (Serra et al, 1993). To further investigate the protein determinants of RNA binding, we tested the TtCas6A mutants H37A and R129A and performed binding assays using substrates R1 and R3 (FIG. 24D).

Sequence | binding signal
GUUGCAAACCUCGUUAGCCUCGUAGAGGAUUGAAAC | ~290 fold lower affinity than WT
GUUGCAAGGGAUUGAGCCCCGUAAGGGGAUUGCGAC | ~260 fold lower affinity than WT
